From PMC7862700, “An all-to-all approach to the identification of sequence-specific readers for epigenetic DNA modifications on cytosine” come the findings set out here.

Holding throughout (assay): DAPPL (digital affinity profiling via proximity ligation, sequencing); 10 mM Tris-HCl pH 7.5, 50 mM NaCl, 1 mM DTT, 4% glycerol, room temperature, 30 min; GST-TFs on glutathione beads, 16-mer random dsDNA library, 0.1% formaldehyde crosslink after washing; high values mean tight binding
For one assay, the target named is T1, FEV (Homo sapiens, UniProt Q99581 1-238).
T1 sequence: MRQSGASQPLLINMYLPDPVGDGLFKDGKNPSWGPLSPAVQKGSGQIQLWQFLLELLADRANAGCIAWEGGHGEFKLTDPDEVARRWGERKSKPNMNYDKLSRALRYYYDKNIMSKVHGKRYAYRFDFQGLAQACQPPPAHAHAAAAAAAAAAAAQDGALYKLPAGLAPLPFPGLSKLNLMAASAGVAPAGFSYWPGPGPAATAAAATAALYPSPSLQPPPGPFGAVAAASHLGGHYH
To be noted: protein: recombinant; tags: N-terminal GST; dsDNA, one strand shown. The method, boiled down:
(§1)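 Each value of binding signal is a hexamer's read frequency for a factor divided by the same hexamer's frequency in the tag-only sample. Barcoded, bead-captured GST fusions of human transcription factors made in yeast were pooled with that sample and incubated with 200 nmole of a random double-stranded 16-mer DNA library in Tris/NaCl/DTT/glycerol buffer at room temperature for 30 min. Washing, 0.1% formaldehyde crosslinking, proximity ligation, PCR and Illumina NextSeq500 sequencing followed.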

A further assay concerns the target ETV5 (Homo sapiens, UniProt P41161 1-510). As to conditions: protein: recombinant; tags: N-terminal GST; dsDNA, one strand shown. Put shortly:
as §1

Another assay addresses HSF1 (Homo sapiens, UniProt Q00613 1-529). To be noted: protein: recombinant; tags: N-terminal GST; chain copies: 3; dsDNA, one strand shown. The method, boiled down: as §1
The target in another assay is T2, SPIC (Homo sapiens, UniProt Q8N5J4 1-248).
T2 sequence: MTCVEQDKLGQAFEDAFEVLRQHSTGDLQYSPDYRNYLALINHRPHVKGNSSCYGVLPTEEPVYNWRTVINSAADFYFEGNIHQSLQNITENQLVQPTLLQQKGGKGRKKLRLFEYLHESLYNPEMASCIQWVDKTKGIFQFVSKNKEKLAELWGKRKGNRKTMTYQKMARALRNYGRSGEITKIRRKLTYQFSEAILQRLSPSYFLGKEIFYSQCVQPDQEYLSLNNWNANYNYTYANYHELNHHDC
As to conditions: protein: recombinant; tags: N-terminal GST; dsDNA, one strand shown. Put shortly:
as §1

Another assay deals with ELF4 (Homo sapiens, UniProt Q99607 1-663). To be noted: protein: recombinant; tags: N-terminal GST; dsDNA, one strand shown. The method, boiled down:
as §1

Another assay deals with T3, ELK4 (Homo sapiens, UniProt P28324-2 1-405).
T3 sequence: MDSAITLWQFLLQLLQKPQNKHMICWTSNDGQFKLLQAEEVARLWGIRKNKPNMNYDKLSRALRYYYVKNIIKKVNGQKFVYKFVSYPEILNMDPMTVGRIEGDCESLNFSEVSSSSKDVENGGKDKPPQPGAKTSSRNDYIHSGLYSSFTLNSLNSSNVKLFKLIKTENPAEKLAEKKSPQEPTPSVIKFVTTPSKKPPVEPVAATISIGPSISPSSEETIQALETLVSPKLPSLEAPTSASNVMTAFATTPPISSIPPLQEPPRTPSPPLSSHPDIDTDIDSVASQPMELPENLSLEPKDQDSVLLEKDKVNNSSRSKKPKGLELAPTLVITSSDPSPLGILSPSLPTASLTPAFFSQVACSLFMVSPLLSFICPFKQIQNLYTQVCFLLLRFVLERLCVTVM
As to conditions: protein: recombinant; tags: N-terminal GST; dsDNA, one strand shown. The method, boiled down: as §1

The next assay deals with T4, ETV2 (Homo sapiens, UniProt O00321 1-342).
T4 sequence: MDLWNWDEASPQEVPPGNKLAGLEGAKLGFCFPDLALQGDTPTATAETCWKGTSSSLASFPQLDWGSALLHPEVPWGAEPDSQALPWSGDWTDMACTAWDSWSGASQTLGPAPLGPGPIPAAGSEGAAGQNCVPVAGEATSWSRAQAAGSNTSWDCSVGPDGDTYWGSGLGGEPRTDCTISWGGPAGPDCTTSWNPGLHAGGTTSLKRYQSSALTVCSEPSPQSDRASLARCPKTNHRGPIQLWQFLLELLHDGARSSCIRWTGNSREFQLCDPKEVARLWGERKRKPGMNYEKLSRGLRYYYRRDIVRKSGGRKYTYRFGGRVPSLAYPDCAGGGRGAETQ
To be noted: protein: recombinant; tags: N-terminal GST; dsDNA, one strand shown. The method, boiled down: as §1

Another assay addresses T5, ELF3 (Homo sapiens, UniProt P78545 1-371).
T5 sequence: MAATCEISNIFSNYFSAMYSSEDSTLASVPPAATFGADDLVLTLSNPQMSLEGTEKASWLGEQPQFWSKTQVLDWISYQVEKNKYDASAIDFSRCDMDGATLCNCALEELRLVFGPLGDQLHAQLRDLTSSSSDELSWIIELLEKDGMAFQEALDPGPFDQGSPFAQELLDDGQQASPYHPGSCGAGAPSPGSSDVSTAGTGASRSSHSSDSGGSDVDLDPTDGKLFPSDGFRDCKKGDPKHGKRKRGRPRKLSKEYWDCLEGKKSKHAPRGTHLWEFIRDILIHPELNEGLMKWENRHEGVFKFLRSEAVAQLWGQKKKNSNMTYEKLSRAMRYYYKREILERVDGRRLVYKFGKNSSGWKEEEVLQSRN
To be noted: protein: recombinant; tags: N-terminal GST; dsDNA, one strand shown. The method, boiled down:
as §1

Another assay addresses CRX (Homo sapiens, UniProt O43186 1-299). As to conditions: protein: recombinant; tags: N-terminal GST; dsDNA, one strand shown. The method, boiled down:
as §1

Another assay addresses ETV1 (Homo sapiens, UniProt P50549 1-477). To be noted: protein: recombinant; tags: N-terminal GST; dsDNA, one strand shown. Put shortly: as §1
The target in another assay is T6, ERF (Homo sapiens, UniProt P50548 1-548).
T6 sequence: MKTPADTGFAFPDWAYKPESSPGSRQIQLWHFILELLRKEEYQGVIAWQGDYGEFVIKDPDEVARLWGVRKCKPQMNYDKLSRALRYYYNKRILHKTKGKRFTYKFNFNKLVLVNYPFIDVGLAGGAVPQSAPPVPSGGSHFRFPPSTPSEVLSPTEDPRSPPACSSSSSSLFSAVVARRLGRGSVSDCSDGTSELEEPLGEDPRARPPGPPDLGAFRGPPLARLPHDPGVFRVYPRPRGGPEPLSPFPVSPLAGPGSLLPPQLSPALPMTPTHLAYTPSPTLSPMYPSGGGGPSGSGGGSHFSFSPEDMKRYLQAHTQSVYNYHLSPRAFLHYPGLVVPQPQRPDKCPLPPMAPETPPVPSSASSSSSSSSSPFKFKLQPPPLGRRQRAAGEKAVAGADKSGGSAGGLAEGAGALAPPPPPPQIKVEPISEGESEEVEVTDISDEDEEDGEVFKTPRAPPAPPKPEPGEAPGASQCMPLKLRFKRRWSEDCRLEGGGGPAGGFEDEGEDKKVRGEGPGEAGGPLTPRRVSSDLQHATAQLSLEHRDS
As to conditions: protein: recombinant; tags: N-terminal GST; dsDNA, one strand shown. The method, boiled down:
as §1

Another assay has as its target T7, ETV3L (Homo sapiens, UniProt Q6ZN32 1-361).
T7 sequence: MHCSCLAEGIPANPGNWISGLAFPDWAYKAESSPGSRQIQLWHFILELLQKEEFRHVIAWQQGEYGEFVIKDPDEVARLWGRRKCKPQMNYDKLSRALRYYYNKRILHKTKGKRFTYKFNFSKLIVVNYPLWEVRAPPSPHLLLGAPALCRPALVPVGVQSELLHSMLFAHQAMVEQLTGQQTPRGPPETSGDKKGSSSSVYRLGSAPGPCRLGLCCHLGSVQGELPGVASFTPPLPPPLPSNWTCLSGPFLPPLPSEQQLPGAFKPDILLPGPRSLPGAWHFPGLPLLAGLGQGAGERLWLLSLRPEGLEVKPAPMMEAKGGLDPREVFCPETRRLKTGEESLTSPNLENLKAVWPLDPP
As to conditions: protein: recombinant; tags: N-terminal GST; dsDNA, one strand shown. The method, boiled down:
as §1

The target of another assay is T8, ETS2 (Homo sapiens, UniProt P15036 1-469).
T8 sequence: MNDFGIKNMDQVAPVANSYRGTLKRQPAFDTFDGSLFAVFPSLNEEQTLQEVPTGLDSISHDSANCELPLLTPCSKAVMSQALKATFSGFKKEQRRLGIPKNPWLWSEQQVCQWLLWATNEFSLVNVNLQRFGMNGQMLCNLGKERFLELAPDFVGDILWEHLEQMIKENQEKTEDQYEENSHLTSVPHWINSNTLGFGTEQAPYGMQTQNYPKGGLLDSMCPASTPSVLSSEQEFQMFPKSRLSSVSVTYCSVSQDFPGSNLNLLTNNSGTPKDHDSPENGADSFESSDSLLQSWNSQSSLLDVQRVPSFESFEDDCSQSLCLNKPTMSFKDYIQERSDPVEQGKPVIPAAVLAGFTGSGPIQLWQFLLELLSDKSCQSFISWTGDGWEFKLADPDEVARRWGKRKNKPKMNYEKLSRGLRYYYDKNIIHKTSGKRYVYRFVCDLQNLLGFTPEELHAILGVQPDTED
As to conditions: protein: recombinant; tags: N-terminal GST; dsDNA, one strand shown. Put shortly: as §1

In another assay the target is T9, SPDEF (Homo sapiens, UniProt O95238 1-335).
T9 sequence: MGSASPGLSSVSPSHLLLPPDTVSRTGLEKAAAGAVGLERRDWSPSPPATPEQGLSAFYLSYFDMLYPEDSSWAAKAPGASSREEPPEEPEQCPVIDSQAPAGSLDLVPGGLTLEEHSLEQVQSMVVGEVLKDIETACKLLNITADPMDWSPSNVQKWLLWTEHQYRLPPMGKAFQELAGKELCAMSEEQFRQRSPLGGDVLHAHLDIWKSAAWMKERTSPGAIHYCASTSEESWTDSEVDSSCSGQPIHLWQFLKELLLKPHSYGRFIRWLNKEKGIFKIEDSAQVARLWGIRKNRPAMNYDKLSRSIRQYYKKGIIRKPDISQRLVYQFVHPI
As to conditions: protein: recombinant; tags: N-terminal GST; dsDNA, one strand shown. Put shortly: as §1

The target in the next assay is T10, ETV7 (Homo sapiens, UniProt Q9Y603 1-341).
T10 sequence: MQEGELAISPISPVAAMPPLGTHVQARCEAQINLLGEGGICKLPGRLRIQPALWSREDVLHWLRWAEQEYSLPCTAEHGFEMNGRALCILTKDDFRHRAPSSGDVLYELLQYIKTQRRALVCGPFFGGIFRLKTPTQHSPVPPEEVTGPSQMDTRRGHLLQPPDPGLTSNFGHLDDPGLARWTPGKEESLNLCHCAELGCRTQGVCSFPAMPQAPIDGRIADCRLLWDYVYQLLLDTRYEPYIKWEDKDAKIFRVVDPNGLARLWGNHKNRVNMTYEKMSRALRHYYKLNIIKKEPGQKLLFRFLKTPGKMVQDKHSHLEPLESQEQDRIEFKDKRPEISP
As to conditions: protein: recombinant; tags: N-terminal GST; dsDNA, one strand shown. Put shortly:
as §1

Another assay addresses T11, ELF5 (Homo sapiens, UniProt Q9UKW6-2 1-255).
T11 sequence: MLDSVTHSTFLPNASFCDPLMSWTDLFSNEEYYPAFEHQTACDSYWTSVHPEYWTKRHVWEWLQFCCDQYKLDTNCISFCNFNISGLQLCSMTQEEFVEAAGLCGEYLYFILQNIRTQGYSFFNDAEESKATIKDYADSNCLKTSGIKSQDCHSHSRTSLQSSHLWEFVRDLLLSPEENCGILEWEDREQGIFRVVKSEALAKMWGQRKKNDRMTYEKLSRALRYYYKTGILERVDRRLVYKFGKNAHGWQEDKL
As to conditions: protein: recombinant; tags: N-terminal GST; dsDNA, one strand shown. The method, boiled down: as §1

In a further assay the target is T12, ETV3 (Homo sapiens, UniProt P41162-2 1-143).
T12 sequence: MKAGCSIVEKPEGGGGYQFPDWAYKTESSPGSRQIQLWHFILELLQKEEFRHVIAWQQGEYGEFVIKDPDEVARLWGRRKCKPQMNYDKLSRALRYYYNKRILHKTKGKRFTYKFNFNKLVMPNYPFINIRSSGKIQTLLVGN
As to conditions: protein: recombinant; tags: N-terminal GST; dsDNA, one strand shown. Put shortly: as §1

Another assay has as its target ETV6 (Homo sapiens, UniProt P41212 1-452). To be noted: protein: recombinant; tags: N-terminal GST; dsDNA, one strand shown. The method, boiled down: as §1

HSF1, sequence (Q00613 whole entry): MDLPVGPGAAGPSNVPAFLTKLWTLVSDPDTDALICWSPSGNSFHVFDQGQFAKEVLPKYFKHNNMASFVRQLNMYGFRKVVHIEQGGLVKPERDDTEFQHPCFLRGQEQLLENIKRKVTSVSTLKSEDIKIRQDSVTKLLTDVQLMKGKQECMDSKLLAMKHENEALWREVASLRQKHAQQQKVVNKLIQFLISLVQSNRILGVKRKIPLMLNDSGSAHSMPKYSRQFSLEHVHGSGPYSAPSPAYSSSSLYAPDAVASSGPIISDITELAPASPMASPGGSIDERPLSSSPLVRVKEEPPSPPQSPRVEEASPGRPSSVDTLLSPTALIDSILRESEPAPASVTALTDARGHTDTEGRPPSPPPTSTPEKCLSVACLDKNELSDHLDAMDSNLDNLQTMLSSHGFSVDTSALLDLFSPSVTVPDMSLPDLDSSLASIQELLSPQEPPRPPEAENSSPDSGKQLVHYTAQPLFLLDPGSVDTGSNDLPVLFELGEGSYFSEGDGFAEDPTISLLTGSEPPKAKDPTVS
CRX, sequence (O43186 whole entry): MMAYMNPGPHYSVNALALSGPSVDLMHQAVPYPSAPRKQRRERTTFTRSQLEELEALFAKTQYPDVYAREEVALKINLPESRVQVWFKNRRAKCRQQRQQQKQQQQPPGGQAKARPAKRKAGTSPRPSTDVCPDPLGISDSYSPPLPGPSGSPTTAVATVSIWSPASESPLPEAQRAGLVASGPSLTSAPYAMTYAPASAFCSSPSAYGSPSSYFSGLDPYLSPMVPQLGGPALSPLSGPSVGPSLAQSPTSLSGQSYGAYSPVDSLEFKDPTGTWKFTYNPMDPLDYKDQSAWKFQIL
ETV1, sequence (P50549 whole entry): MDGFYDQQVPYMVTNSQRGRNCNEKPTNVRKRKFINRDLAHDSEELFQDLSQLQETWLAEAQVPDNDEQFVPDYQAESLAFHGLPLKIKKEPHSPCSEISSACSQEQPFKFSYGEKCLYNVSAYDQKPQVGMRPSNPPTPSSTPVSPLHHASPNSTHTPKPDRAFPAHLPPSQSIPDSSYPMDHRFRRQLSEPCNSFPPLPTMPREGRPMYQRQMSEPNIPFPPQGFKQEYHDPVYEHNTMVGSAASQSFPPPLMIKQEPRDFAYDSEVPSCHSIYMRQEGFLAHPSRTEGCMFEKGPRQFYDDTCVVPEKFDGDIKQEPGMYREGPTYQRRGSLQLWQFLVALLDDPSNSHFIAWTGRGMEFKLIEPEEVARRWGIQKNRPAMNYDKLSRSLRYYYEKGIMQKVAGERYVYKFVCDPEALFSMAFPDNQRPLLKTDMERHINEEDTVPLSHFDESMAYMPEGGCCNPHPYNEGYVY
ELF4, sequence (Q99607 whole entry): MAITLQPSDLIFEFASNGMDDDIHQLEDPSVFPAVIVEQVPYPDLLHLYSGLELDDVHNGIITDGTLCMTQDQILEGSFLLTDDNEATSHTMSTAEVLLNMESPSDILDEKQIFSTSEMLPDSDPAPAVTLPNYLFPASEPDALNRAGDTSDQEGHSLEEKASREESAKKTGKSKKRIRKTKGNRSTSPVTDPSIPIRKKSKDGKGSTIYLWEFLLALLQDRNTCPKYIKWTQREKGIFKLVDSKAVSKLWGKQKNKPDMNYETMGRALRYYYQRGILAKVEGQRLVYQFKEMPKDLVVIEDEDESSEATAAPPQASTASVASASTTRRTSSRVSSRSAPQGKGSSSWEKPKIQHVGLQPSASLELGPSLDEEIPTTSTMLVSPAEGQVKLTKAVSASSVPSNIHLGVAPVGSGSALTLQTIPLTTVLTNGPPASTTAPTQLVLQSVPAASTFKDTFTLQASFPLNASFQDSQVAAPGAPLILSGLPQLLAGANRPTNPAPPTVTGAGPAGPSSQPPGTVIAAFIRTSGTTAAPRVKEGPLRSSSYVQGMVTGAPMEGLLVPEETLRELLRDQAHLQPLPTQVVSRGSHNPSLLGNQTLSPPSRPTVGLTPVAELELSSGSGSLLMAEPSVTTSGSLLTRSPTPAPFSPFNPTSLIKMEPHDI
ETV5, sequence (P41161 whole entry): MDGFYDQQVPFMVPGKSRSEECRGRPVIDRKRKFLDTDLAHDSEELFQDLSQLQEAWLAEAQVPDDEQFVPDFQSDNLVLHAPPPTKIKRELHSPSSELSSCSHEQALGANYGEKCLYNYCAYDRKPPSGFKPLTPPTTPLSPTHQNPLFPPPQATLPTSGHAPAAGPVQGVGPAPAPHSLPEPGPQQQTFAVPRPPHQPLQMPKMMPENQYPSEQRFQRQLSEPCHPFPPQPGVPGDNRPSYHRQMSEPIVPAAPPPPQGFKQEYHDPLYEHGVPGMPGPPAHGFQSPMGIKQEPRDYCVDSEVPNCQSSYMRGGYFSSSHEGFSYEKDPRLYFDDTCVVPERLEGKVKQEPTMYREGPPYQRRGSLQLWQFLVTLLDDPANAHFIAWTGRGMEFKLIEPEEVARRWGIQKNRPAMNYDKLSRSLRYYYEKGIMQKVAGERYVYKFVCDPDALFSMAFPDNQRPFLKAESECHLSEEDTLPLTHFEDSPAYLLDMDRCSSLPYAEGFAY
ETV6, sequence (P41212 whole entry): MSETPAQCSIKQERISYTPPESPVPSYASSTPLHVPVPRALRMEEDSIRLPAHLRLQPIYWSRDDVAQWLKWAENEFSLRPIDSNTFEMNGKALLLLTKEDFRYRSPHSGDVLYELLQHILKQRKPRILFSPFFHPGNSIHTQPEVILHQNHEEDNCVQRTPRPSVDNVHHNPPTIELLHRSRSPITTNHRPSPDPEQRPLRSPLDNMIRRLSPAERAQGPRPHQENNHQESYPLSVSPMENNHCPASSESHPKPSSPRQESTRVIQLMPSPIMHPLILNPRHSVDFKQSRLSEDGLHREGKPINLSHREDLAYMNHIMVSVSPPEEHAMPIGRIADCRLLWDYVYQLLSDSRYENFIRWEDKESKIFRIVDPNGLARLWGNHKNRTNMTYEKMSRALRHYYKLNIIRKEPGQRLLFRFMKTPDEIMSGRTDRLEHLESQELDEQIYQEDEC

In the case of CCTTCC, the binding signal with FEV is 2.78 fold enrichment (6-mer frequency, TF over GST control); with ETV5 it was 2.73 fold enrichment (6-mer frequency, TF over GST control); with HSF1, 1.81 fold enrichment (6-mer frequency, TF over GST control); with SPIC it was 2.36 fold enrichment (6-mer frequency, TF over GST control); with ELF4, 2.5 fold enrichment (6-mer frequency, TF over GST control); with ELK4 it was 2.19 fold enrichment (6-mer frequency, TF over GST control). For the same sequence, the binding signal with ETV2 was 2.51 fold enrichment (6-mer frequency, TF over GST control); with ELF3, 2.27 fold enrichment (6-mer frequency, TF over GST control); in the assay with CRX, 1.26 fold enrichment (6-mer frequency, TF over GST control); with ETV1 it was 2.55 fold enrichment (6-mer frequency, TF over GST control); with ERF, 2.26 fold enrichment (6-mer frequency, TF over GST control); with ETV3L, 2.48 fold enrichment (6-mer frequency, TF over GST control). Also, the binding signal with ETS2 is 2.41 fold enrichment (6-mer frequency, TF over GST control); with SPDEF it was 2.44 fold enrichment (6-mer frequency, TF over GST control); with ETV7 it was 2.45 fold enrichment (6-mer frequency, TF over GST control); with ELF5 it was 3.65 fold enrichment (6-mer frequency, TF over GST control); in the assay with ETV3 it was 2.88 fold enrichment (6-mer frequency, TF over GST control); with ETV6 it was 2.74 fold enrichment (6-mer frequency, TF over GST control).
